D1 antagonist: blocks dopamine activation of the human D1 receptor; hit rate 3.2% among 360,000; HEK293 TREx D1 cells, calcium flux, dopamine EC80; stronger effect = lower value; AID 504652; P21728; activity change, negative = inhibition, % at 10 µM; in the data active = activity change below about -30%; also: % is scaled to controls: 0 for no effect and ±100 for the full control effect
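Tetracycline-induced HEK293 T-REx cells with force-coupled D1 receptor were loaded with a no-wash calcium dye. Compound was added after a 10 s baseline and read kinetically for 180 s; EC80 dopamine was then added and calcium flux followed another 180 s.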
D1 PAM: potentiators of human D1 dopamine receptor; AID 504651; potentiation, % at 10 µM; hit rate 0.036% among 360,000; HEK293 TREx D1 cells, calcium flux, dopamine EC20 potentiation; P21728; in the data active = potentiation above about 30%; also: 0% is about no effect
Eya2 phos inh: Eya2 (human) phosphatase inhibition | recombinant Eya2, OMFP fluorescence dephosphorylation (OMFP is methylfluorescein phosphate) | Potency, µM (highest dose often 76.9 µM), without a hit: top-dose activity, negative = inhibition, most hits filed as inhibitors | O00167 | hit rate 0.006% among 330,000; also: potency is read from the fitted curve at half-maximal effect; % is scaled to controls: 0 for no effect and ±100 for the full control effect
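Eya2 (0.2 uM) preincubated 10 min at ambient with compound, then OMFP substrate added at 50 uM; 10 min reaction in 50 mM HEPES pH 7.5, 50 mM NaCl, 5 uM MgCl2, 0.05% BSA, 1 mM DTT. Fluorescence read at Ex 485/Em 525 nm.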
GALK inhibitor: blocks human galactokinase activity; P51570; Purified GALK, Kinase-Glo residual ATP luminescence; Potency, µM (titrated, usually from 57.5 µM), inactives show at the highest dose activity change, negative = inhibition, actives largely listed as inhibitors; hit rate 0.007% among 270,000; also: potency is read from the fitted curve at half-maximal effect; % is scaled to controls: 0 for no effect and ±100 for the full control effect
Target sequence (P51570 whole entry, looked up): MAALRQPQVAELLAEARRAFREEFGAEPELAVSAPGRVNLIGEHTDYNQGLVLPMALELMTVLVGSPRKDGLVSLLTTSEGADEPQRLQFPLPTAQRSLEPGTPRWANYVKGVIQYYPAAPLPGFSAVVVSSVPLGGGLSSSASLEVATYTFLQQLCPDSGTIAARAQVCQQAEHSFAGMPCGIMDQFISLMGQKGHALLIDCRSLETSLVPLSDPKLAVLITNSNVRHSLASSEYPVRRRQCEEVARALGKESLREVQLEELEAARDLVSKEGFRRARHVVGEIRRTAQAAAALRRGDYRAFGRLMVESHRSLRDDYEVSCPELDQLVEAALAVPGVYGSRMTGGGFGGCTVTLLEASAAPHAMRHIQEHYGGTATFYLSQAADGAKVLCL
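The enzyme phosphorylates galactose (100 uM) using ATP (35 uM); inhibition is detected as higher residual ATP, quantified by bioluminescence after 1 h reaction at room temperature, pH 8.0.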
USP2a block: blocks human ubiquitin-specific protease USP2a; O75604; USP2 core, Ub-CHOP2 coupled fluorogenic reporter, 485/531; Potency, µM (top dose mostly 38.3 µM), for the others: at the highest dose activity change, negative = inhibition, usual class: inhibitors; hit rate 0.01% among 330,000; AID 463254;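 also: potency is read from the fitted curve at half-maximal effect; plate controls were DMSO wells for no effect and full inhibition by NEM control for full effect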
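Cell-free coupled assay: 10nM USP2 core preincubated 30min RT with compound in Tris-HCl pH 8.0/CaCl2/CHAPS buffer, then 25nM Ub-CHOP2 and 25nM reporter substrate; fluorescence (Ex 485/Em 531) read after 60min RT, normalized to NEM inhibition, concentration-response curves fitted.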
D1 ag: human D1 receptor agonism; HEK293 T-REx D1 cells, calcium flux, agonist mode; hit rate 1% among 360,000; AID 504660; activation, % at 2 µM; in the data active = activation above about 30%; also: 0% is about no effect
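Agonism was scored from calcium flux recorded over 180 s (1 read/s) after pintool compound addition, following a 10-cycle baseline. Cells were inducible force-coupled HEK293 TREx D1, plated overnight at 30 C and loaded with no-wash calcium dye.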
Starred values were filed as active, the others as inactive; ? = inconclusive; . = not tested or not shown. Sampled rows, rich in hits. Any-hit rate of the full collection: about 3.9%. Unless noted, calls follow the shape of the dose curve; as a rule, active = well fitted inhibition curve with a large enough effect; inconclusive = small, poorly fitted or top-dose-only effect, or effect the other way; inactive = flat fitted curve, though single readings scatter.

SMILES	D1 antagonist	D1 PAM	Eya2 phos inh	GALK inhibitor	USP2a block	D1 ag
COCCN1CCCC(CNCc2cn(C)nc2-c2ccc(Oc3ccccc3)cc2)C1 (configuration not stated)	0	1	4%	6%	-7%	13
CC(C)(C)OC(=O)Cc1nnc(-c2nc3ccccc3[nH]2)s1	2	24	.	.	.	7
COc1cc(/C=C2/NC(=O)N(Cc3ccccc3F)C2=O)cc(OC)c1O	-38*	-6	-14%	-1%	7%	3
COc1ccc(NC(=O)Nc2ccc3c(c2)N(C)C(=O)CS3)cc1Cl	-33*	-7	19%	1%	2%	13
O=S(=O)(NCc1ccccc1)NCc1cccc(C(F)(F)F)c1	-38*	-8	-20%	-1%	0%	1
O=S(=O)(Cc1cc(-c2ccccc2Cl)no1)c1ccccc1	-21	-9	2%	1%	3%	37*
S=C(Nc1cc(Cl)cc(Cl)c1)NC1CCN(Cc2ccccc2)CC1	-15	1	-22%	2%	-2%	19
Cc1ccc(C(=O)NCC(=O)N2CCC(Cc3ccccc3)CC2)cc1	-36*	-2	1%	-6%	1%	9
COc1ccccc1N(C(=O)c1ccncc1)c1nc(-c2ccc([N+](=O)[O-])cc2)cs1	-38*	-2	-12%	1%	-3%	4
COc1cccc(Oc2cn[nH]c2-c2ccc(O)cc2O)c1	-9	-7	-11%	0%	-3%	3
CCOC(=O)C1=C(CN(C)Cc2ccccc2)NC(=O)NC1c1ccc(OC(C)C)cc1 (configuration not stated)	20	2	.	.	.	0
COC(=O)c1ccc(NS(=O)(=O)c2ccccc2)o1	-33*	-6	-5%	-2%	2%	5
COc1cccc(NC(=O)CN2C(=O)NC(C)(c3ccc(C)cc3)C2=O)c1 (configuration not stated)	-2	-9	-9%	-1%	1%	34*
COc1cc(Nc2c3c(nc4ccccc24)CCC3)cc(OC)c1OC	-2	-1	-17%	-3%	-3%	-1
c1ccc2c(c1)OCCOCCOCCOCCOCCOc1ccccc1OCCOCCOCCO2	-36*	-3	-1%	.	0%	22
Cc1onc(-c2c(F)cccc2Cl)c1C(=O)N1CCc2ccccc21	3	5	7%	0%	-1%	1
COc1ccc(C2CC(c3ccccc3)=NN2S(=O)(=O)c2ccccc2)c(OC)c1 (configuration not stated)	2	-10	1%	-2%	2%	10
Cc1ccc(-c2cc(C(=O)N(Cc3ccc(C(C)(C)C)cc3)Cc3ccco3)no2)cc1	5	0	.	.	.	13
CCOc1ccccc1C(=O)N1CCc2cc(OC)c(OC)cc2C1COc1ccc2c(C)cc(=O)oc2c1 (configuration not stated)	2	0	.	.	.	4
CCCCN1C(=O)C(NC(=O)c2ccc(C(C)(C)C)cc2)(C(F)(F)F)C(C(=O)OC)=C1C (configuration not stated)	4	5	.	.	.	58*
Cc1ccccc1-c1ncc(CN2CCC(CO)(CCCc3ccccc3)CC2)cn1	-55*	-3	-13%	1%	-5%	10
CCOC(=O)c1cccc(NC(=O)c2nn(-c3ccc(OC)cc3)c(=O)c3c2c2ccccc2n3C)c1	6	2	.	.	.	1
Cc1ccc(C)c(S(=O)(=O)c2cn(Cc3ccccc3)c3cc(N4CCCC4)c(F)cc3c2=O)c1	-35*	-2	.	.	.	2
COC(=O)CCn1nc(-c2ccc(C)cc2)c2ccccc2c1=O	-21	-6	-10%	11%	0%	1
O=C(Nc1ccc(F)cc1F)c1ccc(-n2cnnc2)cc1	-4	-5	.	.	.	1
SMILES	D1 antagonist	D1 PAM	Eya2 phos inh	GALK inhibitor	USP2a block	D1 ag
COC(=O)CCNC(=O)N1CCN(c2nnc(C)c3c(C)n(-c4ccc(Cl)cc4)nc23)CC1	1	-6	.	.	.	1
CC(C)N(Cc1ccccc1)C(=O)c1cc2ccc3cccnc3c2[nH]1	-34*	4	.	.	.	6
CC(=O)c1sc(-c2ccc(F)cc2)cc1NS(=O)(=O)c1ccccc1	-41*	-4	-1%	-5%	7%	3
O=S1(=O)C[C@@H](O)[C@@H](Nc2ccccc2)C1	-12	-7	-23%	0%	0%	2
O=C(CNC(=O)c1ccc2ccccc2c1)OC(C(=O)Nc1cc(C(F)(F)F)ccc1Cl)c1ccccc1 (configuration not stated)	24	4	.	.	.	5
CNC(=O)C(C)c1ncc(C(F)(F)F)cc1Cl (configuration not stated)	-8	-5	1%	3%	4%	2
CCCCN(CC)C(=O)CCn1c(=O)c2cccn2c2cccnc21	4	4	.	.	.	2
Cc1ccc(Cl)c(OCCN2CCCC(C)C2)c1 (configuration not stated)	-71*	-4	-3%	2%	-2%	6
N#CC(C(=O)NCc1ccccc1)c1nc2ccccc2nc1N1CCCC1 (configuration not stated)	11	-7	41%	0%	22%	8
COc1ccc(CNCc2ccco2)cc1OCc1ccccc1	-3	-5	10%	0%	0%	44*
CC(C)C1N=C2c3ccccc3N=C(SCC(=O)NCc3ccccc3Cl)N2C1=O (configuration not stated)	-9	0	.	.	.	0
CC(Sc1nnc(-c2ccc(Cl)cc2Cl)n1Cc1ccccc1)C(=O)Nc1nccs1 (configuration not stated)	-46*	2	-1%	-1%	1%	0
COCCNC(=O)C1CCCN(S(=O)(=O)c2ccc3c(ccn3C)c2)C1 (configuration not stated)	6	0	.	.	.	1
Cc1cc(NC(=O)C2CCN(C(=O)c3ccco3)CC2)ccc1Br	-37*	-5	3%	.	2%	9
CC(=O)Nc1ccc(NC(=O)c2c(C)nn(-c3ccccc3)c2-n2cccc2)cc1	7	-2	.	.	.	1
Cc1ccc(NC(=O)Cn2c(=O)n(Cc3ccc4c(c3)OCO4)c(=O)c3oc4ccccc4c32)cc1C	-21	-3	.	.	.	6
Cc1cc(C)c(C(=O)OCC(=O)Nc2cccc(S(=O)(=O)N3CCCCC3)c2)c(C)c1	0	3	-15%	.	-2%	37*
Cc1ccc(-c2nn3c(-c4ccccc4C)nnc3c3ccccc23)cc1	6	-4	.	.	.	3
COc1ccc(F)cc1S(=O)(=O)N1CCCC(C)C1 (configuration not stated)	5	-5	-15%	0%	-2%	0
COc1ccccc1/C=c1\sc2nc(-c3ccccc3OC)nn2c1=O	-36*	-1	6%	-1%	-5%	1
COc1ccccc1N1CCN(C(=O)c2cnn(C(C)(C)C)c2C2CCN(C(=O)OC(C)(C)C)CC2)CC1	0	-5	.	.	.	1

Screens deposited in PubChem by National Center for Advancing Translational Sciences (NCATS).
